Measurements: the supplement of paper PMC11732987, “Enantioselective OTUD7B fragment discovery through chemoproteomics screening and high-throughput optimisation” (Communications Chemistry, 2025)

What was measured:
Assay in all cases: log2 ratio of Biotin-Ahx-Ub-VS probe labelling (fragment/DMSO); higher = less target engagement (more negative = stronger competition), active = hit call of the paper (q ≤ 0.05, log2 ratio ≤ -1)
Settings in all cases: compound concentration: 200 uM; treatment time: 3 h
USP42 = target: T1, USP42 (UniProt Q9H9J4)
T1 sequence (whole entry): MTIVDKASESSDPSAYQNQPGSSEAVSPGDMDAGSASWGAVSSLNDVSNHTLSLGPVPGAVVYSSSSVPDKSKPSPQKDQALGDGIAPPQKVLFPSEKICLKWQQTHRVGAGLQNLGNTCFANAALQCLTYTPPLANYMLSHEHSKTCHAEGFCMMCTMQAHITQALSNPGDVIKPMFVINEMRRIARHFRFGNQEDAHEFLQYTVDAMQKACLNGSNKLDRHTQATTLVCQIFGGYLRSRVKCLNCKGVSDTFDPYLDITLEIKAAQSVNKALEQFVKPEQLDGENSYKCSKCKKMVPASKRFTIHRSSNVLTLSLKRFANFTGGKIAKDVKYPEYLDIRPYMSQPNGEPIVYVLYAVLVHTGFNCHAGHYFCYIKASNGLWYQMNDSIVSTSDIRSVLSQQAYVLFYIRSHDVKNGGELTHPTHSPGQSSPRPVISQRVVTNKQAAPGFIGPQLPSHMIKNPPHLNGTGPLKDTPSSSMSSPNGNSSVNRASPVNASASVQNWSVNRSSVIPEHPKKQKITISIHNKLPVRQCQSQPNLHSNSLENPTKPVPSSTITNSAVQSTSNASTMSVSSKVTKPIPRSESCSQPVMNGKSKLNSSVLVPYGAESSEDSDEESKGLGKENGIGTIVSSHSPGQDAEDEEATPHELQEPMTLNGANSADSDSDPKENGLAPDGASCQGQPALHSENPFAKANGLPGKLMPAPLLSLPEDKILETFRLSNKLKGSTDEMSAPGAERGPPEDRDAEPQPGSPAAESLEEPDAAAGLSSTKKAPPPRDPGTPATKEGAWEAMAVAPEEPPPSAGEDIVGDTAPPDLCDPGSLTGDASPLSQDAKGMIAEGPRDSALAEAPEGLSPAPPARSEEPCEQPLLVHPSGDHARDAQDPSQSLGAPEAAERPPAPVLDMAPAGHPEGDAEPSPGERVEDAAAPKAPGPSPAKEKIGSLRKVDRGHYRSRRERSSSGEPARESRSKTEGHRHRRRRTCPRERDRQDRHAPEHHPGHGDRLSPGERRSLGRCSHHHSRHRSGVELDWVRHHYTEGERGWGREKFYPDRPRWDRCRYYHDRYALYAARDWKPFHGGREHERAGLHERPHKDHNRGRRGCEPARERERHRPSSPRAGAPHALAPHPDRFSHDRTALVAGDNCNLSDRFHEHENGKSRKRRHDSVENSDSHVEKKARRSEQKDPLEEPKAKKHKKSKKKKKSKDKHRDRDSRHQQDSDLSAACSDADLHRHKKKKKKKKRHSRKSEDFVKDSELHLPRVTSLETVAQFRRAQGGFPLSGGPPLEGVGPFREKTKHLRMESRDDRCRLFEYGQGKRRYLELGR
Outline: (§1)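 HEK293T lysate (495 µg per sample, in Tris/CHAPS/IGEPAL buffer with protease inhibitors) was treated in triplicate with fragment at 200 µM or with DMSO for 3 h. It was then treated with Biotin-Ahx-Ub-VS (0.5 µM final) for 1 h. Labelled DUBs were NeutrAvidin-enriched, digested with LysC and trypsin, and run by diaPASEF LC-MS/MS. Spectronaut label-free quantities were global-median-normalised. Values are average log2 ratios fragment/DMSO by unpaired t-test, using proteins with ≥2 unique peptides.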

USP46 = USP46 (UniProt P62068)
Outline: as §1

USP47 = target: T2, USP47 (UniProt Q96K76)
T2 sequence (whole entry): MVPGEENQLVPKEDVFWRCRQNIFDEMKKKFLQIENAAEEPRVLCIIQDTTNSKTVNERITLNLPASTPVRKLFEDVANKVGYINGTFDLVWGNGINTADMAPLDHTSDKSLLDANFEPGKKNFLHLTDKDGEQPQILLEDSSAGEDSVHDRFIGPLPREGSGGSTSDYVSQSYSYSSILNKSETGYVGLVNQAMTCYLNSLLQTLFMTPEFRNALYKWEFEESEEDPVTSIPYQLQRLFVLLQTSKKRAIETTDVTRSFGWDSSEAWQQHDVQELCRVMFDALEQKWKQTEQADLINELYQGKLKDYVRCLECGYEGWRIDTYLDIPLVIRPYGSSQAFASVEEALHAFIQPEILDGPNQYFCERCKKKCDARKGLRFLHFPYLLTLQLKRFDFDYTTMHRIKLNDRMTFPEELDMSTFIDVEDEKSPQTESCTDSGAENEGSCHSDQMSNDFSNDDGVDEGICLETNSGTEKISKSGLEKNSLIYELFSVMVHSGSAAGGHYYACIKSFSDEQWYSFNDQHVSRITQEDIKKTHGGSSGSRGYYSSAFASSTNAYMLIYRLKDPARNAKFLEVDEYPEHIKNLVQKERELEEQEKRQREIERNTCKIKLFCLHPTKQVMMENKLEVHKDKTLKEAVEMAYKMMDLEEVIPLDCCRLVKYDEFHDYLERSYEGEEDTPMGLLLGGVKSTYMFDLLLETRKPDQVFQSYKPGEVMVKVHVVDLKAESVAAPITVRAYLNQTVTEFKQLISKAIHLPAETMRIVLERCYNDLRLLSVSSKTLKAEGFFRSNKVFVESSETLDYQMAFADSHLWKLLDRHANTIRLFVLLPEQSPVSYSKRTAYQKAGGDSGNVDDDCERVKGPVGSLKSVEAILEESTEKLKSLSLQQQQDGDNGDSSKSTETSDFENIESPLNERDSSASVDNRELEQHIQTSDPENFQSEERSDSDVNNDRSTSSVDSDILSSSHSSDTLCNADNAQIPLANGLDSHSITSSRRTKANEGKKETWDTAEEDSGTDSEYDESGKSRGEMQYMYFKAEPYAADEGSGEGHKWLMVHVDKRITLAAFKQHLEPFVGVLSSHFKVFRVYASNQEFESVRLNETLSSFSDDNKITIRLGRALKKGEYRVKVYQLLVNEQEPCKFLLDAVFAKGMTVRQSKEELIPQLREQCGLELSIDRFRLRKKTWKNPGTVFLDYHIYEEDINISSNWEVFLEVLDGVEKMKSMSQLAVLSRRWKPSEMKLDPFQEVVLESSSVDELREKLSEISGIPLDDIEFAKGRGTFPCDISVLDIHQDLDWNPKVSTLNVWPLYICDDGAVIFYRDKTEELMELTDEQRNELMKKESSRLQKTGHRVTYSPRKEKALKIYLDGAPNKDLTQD
Outline: as §1

USP48 = target: T3, USP48 (UniProt Q86UV5)
T3 sequence (whole entry): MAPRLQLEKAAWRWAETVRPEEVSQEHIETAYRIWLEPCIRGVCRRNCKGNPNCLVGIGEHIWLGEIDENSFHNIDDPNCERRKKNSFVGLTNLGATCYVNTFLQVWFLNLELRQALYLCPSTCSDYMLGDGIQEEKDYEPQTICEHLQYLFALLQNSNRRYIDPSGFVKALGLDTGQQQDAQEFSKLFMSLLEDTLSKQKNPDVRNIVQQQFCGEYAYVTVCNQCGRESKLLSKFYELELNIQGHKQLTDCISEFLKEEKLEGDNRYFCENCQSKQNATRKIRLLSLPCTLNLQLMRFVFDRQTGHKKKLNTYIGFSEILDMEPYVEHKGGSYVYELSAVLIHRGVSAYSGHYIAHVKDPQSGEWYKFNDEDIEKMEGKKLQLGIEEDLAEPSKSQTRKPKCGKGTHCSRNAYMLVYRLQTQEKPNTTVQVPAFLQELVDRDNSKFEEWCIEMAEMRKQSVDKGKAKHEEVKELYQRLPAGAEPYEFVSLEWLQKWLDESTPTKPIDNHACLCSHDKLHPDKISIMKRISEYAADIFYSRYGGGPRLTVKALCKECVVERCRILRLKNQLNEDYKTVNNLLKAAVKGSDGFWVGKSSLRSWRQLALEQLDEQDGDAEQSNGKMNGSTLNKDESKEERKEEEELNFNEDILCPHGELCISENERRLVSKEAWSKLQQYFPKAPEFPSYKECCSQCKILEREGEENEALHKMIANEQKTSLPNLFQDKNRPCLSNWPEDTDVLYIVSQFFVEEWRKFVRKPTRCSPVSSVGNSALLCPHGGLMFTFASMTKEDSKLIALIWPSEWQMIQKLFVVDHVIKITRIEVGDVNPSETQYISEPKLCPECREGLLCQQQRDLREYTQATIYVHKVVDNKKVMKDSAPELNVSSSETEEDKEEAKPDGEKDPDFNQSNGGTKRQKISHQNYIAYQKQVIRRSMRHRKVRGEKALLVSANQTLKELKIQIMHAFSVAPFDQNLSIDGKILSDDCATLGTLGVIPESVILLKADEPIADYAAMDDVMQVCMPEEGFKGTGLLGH
Outline: as §1

USP5 = target: T4, USP5 (UniProt P45974)
T4 sequence (whole entry): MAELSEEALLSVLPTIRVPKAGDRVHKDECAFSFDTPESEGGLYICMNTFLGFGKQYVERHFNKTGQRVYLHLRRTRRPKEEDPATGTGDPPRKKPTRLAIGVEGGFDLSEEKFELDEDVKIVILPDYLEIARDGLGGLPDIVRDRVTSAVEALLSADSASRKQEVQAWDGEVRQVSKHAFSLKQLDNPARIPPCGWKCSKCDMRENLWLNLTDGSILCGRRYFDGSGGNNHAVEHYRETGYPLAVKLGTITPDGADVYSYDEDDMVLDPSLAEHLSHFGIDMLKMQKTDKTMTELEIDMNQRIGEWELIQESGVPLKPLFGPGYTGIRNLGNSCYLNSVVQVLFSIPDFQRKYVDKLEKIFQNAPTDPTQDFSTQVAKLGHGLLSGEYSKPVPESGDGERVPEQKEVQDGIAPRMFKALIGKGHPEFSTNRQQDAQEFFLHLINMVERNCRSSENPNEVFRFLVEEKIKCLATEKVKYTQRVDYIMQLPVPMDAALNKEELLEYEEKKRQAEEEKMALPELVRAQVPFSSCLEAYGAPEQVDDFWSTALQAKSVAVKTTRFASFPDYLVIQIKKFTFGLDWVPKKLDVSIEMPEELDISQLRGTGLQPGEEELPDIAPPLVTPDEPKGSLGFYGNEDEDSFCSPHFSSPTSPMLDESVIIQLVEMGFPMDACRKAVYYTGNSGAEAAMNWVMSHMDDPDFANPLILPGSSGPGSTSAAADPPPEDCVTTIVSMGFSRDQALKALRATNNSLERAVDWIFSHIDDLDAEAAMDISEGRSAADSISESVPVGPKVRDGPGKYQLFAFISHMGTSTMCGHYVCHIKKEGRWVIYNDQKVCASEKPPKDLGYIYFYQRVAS
Outline: as §1

USP54 = USP54 (UniProt Q70EL1)
Outline: as §1

USP7 = USP7 (UniProt Q93009)
Outline: as §1

USP8 = target: T5, USP8 (UniProt P40818)
T5 sequence (whole entry): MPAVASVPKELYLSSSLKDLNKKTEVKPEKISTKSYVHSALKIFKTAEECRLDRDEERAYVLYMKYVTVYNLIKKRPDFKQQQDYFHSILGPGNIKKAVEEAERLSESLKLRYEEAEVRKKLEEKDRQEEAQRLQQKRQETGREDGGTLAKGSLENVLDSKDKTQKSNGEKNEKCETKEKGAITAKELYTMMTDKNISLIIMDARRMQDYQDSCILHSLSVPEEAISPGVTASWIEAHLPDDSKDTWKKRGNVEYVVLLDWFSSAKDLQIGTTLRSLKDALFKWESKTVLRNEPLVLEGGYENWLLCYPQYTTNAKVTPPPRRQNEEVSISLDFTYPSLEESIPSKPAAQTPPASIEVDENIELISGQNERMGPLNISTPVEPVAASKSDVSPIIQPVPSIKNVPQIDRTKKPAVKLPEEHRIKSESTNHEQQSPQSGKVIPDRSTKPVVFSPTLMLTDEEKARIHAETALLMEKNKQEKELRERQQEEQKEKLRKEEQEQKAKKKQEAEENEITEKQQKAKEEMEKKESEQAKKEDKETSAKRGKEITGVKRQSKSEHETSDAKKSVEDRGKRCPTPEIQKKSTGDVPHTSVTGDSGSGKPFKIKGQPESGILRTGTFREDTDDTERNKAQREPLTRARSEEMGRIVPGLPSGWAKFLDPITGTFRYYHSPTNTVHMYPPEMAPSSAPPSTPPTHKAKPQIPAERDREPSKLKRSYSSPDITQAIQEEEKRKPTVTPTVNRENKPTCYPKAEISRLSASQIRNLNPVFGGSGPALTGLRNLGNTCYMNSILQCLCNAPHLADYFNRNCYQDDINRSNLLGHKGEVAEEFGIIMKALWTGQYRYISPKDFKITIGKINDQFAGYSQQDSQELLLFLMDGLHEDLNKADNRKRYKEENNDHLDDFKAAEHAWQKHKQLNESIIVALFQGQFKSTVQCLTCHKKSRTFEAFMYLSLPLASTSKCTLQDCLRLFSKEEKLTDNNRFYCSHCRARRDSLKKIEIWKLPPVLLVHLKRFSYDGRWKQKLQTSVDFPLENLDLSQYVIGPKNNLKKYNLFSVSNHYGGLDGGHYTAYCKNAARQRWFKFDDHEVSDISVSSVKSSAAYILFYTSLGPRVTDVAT
Outline: as §1

Measured: log2 ratio of Biotin-Ahx-Ub-VS probe labelling

USP7, sequence (Q93009 whole entry, looked up): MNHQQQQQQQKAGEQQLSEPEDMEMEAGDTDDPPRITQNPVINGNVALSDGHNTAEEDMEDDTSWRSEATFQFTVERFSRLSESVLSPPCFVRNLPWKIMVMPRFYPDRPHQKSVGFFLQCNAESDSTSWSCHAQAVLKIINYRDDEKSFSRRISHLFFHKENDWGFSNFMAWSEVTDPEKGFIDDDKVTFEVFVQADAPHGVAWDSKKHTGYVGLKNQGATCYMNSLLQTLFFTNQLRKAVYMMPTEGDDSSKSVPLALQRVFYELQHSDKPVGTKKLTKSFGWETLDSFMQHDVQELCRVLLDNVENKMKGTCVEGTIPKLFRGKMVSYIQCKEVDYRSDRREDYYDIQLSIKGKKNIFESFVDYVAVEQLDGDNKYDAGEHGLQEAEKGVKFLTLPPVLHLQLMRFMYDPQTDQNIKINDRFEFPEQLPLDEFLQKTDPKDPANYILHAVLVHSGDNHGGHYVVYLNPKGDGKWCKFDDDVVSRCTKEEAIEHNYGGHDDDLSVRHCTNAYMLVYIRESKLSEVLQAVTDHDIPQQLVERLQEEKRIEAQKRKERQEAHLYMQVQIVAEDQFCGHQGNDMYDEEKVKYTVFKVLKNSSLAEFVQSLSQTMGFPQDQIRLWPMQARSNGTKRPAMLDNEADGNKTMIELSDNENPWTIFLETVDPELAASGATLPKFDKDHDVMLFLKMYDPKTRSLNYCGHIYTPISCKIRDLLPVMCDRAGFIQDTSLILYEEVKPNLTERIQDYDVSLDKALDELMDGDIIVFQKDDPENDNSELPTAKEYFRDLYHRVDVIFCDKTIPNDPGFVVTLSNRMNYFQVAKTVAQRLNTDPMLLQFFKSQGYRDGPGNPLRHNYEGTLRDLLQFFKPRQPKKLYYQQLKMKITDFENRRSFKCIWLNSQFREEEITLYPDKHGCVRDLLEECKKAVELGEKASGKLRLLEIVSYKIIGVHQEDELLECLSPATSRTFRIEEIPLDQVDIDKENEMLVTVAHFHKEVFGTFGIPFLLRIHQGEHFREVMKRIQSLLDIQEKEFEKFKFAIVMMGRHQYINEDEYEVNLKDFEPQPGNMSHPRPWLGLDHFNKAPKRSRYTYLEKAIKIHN
USP46, sequence (P62068 whole entry): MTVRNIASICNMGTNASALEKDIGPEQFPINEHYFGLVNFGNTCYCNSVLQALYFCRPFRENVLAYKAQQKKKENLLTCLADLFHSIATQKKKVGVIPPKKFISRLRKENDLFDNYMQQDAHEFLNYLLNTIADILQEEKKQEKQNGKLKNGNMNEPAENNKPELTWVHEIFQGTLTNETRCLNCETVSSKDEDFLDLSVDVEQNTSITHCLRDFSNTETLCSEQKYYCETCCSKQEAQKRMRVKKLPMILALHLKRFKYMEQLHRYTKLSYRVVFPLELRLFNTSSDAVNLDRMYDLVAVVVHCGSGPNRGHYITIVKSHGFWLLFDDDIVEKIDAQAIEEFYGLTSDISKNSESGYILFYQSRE
USP54, sequence (Q70EL1 whole entry): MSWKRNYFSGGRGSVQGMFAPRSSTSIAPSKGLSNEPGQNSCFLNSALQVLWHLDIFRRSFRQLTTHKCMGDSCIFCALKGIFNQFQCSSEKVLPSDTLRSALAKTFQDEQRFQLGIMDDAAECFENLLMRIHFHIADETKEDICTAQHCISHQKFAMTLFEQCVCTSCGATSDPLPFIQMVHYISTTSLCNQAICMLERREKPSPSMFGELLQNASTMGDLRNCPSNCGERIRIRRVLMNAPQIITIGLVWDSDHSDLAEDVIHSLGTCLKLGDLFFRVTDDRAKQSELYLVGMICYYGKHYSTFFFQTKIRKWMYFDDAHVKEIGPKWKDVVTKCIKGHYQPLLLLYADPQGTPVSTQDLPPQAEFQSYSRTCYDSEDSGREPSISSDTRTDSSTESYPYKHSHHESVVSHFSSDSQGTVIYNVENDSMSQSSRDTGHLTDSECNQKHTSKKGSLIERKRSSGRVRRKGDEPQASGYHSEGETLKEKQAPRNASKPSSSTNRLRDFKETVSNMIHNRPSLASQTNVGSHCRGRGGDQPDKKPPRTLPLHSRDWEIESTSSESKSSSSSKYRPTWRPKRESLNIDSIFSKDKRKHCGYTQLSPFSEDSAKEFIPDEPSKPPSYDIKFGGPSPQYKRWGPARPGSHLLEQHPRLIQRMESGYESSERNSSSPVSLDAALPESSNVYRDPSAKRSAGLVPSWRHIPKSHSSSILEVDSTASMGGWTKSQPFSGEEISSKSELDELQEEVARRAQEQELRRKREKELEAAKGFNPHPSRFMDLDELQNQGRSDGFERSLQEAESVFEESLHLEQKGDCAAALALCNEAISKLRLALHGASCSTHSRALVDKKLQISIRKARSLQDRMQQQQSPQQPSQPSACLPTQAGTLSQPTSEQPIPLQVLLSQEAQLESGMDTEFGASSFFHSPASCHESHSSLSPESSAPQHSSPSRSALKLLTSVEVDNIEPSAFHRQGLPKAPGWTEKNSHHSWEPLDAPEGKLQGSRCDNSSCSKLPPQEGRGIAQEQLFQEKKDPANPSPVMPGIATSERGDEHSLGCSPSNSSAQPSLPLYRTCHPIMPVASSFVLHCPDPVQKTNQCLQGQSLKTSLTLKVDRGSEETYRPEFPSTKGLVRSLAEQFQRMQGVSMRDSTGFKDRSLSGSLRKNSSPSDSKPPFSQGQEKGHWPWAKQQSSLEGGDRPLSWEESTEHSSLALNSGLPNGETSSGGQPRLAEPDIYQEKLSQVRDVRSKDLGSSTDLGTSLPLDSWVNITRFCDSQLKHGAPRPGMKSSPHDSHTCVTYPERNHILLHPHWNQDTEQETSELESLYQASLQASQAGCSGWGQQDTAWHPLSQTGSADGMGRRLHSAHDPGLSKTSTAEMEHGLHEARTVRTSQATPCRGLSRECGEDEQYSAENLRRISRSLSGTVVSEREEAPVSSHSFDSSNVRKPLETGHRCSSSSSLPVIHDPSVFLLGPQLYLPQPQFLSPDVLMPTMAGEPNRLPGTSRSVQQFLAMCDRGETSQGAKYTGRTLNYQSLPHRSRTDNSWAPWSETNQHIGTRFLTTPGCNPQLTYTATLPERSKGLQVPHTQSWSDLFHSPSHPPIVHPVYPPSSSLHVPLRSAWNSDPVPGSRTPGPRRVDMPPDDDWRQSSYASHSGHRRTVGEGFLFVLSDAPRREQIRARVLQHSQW

COc1ccccc1C(C)NC(=O)CCl (stereo not drawn)
inactive: USP42 -0.0523 | USP46 -0.0541 | USP47 -0.334 | USP48 -0.321 | USP5 -0.208 | USP54 0.256 | USP7 -0.235 | USP8 -0.576
